The values below come from PubChem BioAssay (NCATS).

A short description of experiment [1]: qHTS assay to identify inhibitors of the type 1 interferon - major histocompatibility complex class I in skeletal muscle: Counter screen cell viability and HiBit confirmation (AID 1347412; active means well fitted inhibition curve with a large enough effect; further: nearly all actives have a fitted effect of over 60% in size; further: potency means the concentration at half of the fitted maximal effect; on activity change, negative = inhibition: on the % scale 0 is the no-effect control and ±100 the full control effect). The settings on record: iHSKM muscle cells + IFN-b, HiBiT or CellTiter-Glo, 24 h. In short, it runs like this:
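After 24 h with human IFN-beta (4 ng/ml) and compound titrations (top 46 uM final, 1:3, 12 points), HLA-B HiBit myoblasts were lysed for either Nano-Glo HiBiT luminescence or CellTiter Glo viability on paired plates.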
Background: In qHTS, concentration-response curves come from the screen itself.

Experiment [2] in a line: qHTS assay for small molecule activators of the human pregnane X receptor (PXR) signaling pathway (AID 720659). Further: 0% is about no effect. The settings on record: DPX-2 HepG2 CYP3A4-luciferase, 24 h; series mostly up to 92.3 µM.

Values without a mark were called inactive. Records with an inconclusive call do not appear. The source made the active and inactive calls. Unless noted, how the calls were made is not given here.

Regarding `O=C(CCCCCCC(=O)Nc1ccccc1)NO`, in experiment [1] (HiBiT), the Potency is 3.52 µM (active). Besides, in experiment [1] (Viability, at 45.9 µM (top of the series)), the activity change, negative = inhibition is 2.12%.
Turning to `CC(C)(C)c1ccc(C(O)CCCN2CCC(C(O)(c3ccccc3)c3ccccc3)CC2)cc1` (stereo not given), the Potency in experiment [1] (Viability) is 22.2 µM (active).
Regarding `CCCNC(=O)NS(=O)(=O)c1ccc(Cl)cc1`, the molecule was classed as inactive in experiment [2].
With `O=c1[nH]cnc2c1ncn2[C@H]1CC[C@@H](CO)O1`, in experiment [2], the result was inactive.
